According to PubChem BioAssay AID1159580 (chemical genetic matrix, 2015):
Values joined by “and” are separate entries in the source; they are usually repeats but may differ in a detail not shown here. Equal values may be shown once. In all, about 5,500 compounds went through this assay and about 2,000 (36%) were called active. Inconclusive results (about 18%) are left out. Cut-off read from the data, not from the text of the source: active = normalized growth mostly below about 0.91 (no sharp cut-off); inconclusive = no clear call, values can overlap the other calls; inactive = mostly above about 0.92. Some of the results follow.

Assay: chemical genetic growth profiling, strain panel (AID 1159580);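 note: tested at 20 µM; growth read once vehicle control cultures reached saturation at 30 °C; 1 = growth at the plate median or of vehicle wells; lower values mean less growth of the strain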
Settings: S. cerevisiae deletion strains, growth OD

Measured: normalized growth

Cc1ncc(CNC(=O)N(CCCl)N=O)c(N)n1
inactive: locus YAL013W, strain DEP1, stronger effect = lower value 1.01 and 1 | locus YAL021C, strain ccr4, stronger effect = lower value 0.948 | locus YAL026C, strain drs2, stronger effect = lower value 1.02 | locus YAL030W, strain snc1, stronger effect = lower value 1.01 | locus YAL040C, strain CLN3, stronger effect = lower value 0.981 | locus YBL061C, strain skt5, stronger effect = lower value 1.01 | locus YBR009C, strain hhf1, stronger effect = lower value 0.992 | locus YBR021W, strain FUR4, stronger effect = lower value 0.994 | locus YBR023C, strain chs3, stronger effect = lower value 1 | locus YBR171W, strain sec66, stronger effect = lower value 1.02 | locus YBR229C, strain ROT2, stronger effect = lower value 1.03 | locus YBR231C, strain swc5, stronger effect = lower value 1.03 | locus YBR279W, strain paf1, stronger effect = lower value 1 | locus YCL011C, strain gbp2, stronger effect = lower value 1 | locus YCL016C, strain dcc1, stronger effect = lower value 0.978 | locus YCL029C, strain bik1, stronger effect = lower value 0.985 | locus YCL061C, strain MRC1 (second series), stronger effect = lower value 1 | locus YCL061C, strain MRC1, stronger effect = lower value 0.999 | locus YCL069W, strain vba3, stronger effect = lower value 1.01 | locus YCR088W, strain abp1, stronger effect = lower value 1.01 | locus YDL005C, strain med2, stronger effect = lower value 1.01 | locus YDL035C, strain GPR1, stronger effect = lower value 1 | locus YDL040C, strain nat1, stronger effect = lower value 1.02 | locus YDL074C, strain BRE1, stronger effect = lower value 1.02 | locus YDL101C, strain DUN1, stronger effect = lower value 1.01 | locus YDL134C, strain PPH21, stronger effect = lower value 1.03 | locus YDL185W, strain tfp1, stronger effect = lower value 0.985 | locus YDL192W, strain arf1, stronger effect = lower value 0.997 | locus YDR001C, strain nth1, stronger effect = lower value 1.01 | locus YDR069C, strain doa4, stronger effect = lower value 1.02 | locus YDR101C, strain arx1, stronger effect = lower value 0.983 | locus YDR137W, strain rgp1, stronger effect = lower value 1.04 | locus YDR150W, strain NUM1, stronger effect = lower value 1.03 and 0.998 | locus YDR159W, strain sac3, stronger effect = lower value 1.08 | locus YDR162C, strain NBP2, stronger effect = lower value 1 | locus YDR195W, strain ref2 0.993 | locus YDR297W, strain sur2, stronger effect = lower value 1.02 | locus YDR318W, strain mcm21, stronger effect = lower value 1 | locus YDR334W, strain swr1, stronger effect = lower value 1.02 | locus YDR335W, strain msn5, stronger effect = lower value 1.01 | locus YDR363W, strain ESC2, stronger effect = lower value 1 | locus YDR388W, stronger effect = lower value 0.986 | locus YDR392W, strain spt3, stronger effect = lower value 0.917 | locus YDR502C, strain sam2, stronger effect = lower value 0.99 | locus YEL003W, strain gim4, stronger effect = lower value 1.01 | locus YEL037C, strain rad23, stronger effect = lower value 1.01 | locus YEL061C, strain CIN8 (second series), stronger effect = lower value 1.01 | locus YEL061C, strain CIN8, stronger effect = lower value 1.02 | locus YER002W, strain NOP16, stronger effect = lower value 1 | locus YER015W, strain faa2, stronger effect = lower value 0.982 | locus YER016W, strain bim1, stronger effect = lower value 1.02 | locus YER110C, stronger effect = lower value 0.979 | locus YER111C, strain swi4, stronger effect = lower value 1.01 | locus YER155C, strain BEM2 (second series), stronger effect = lower value 1.03 | locus YER155C, strain BEM2, stronger effect = lower value 1 | locus YER167W, strain BCK2, stronger effect = lower value 1.01 | locus YFR010W, strain ubp6, stronger effect = lower value 1.01 | locus YGL078C, strain dbp3, stronger effect = lower value 0.991 | locus YGL086W, strain mad1, stronger effect = lower value 1 | locus YGL167C, strain pmr1, stronger effect = lower value 1 | locus YGL173C, strain kem1, stronger effect = lower value 1.01 | locus YGL227W, strain vid30, stronger effect = lower value 1.01 | locus YGL240W, strain doc1, stronger effect = lower value 1.01 | locus YGL248W, strain PDE1, stronger effect = lower value 1.02 | locus YGL253W, strain hxk2, stronger effect = lower value 1.01 | locus YGR078C, strain PAC10, stronger effect = lower value 1.01 | locus YGR135W, strain pre9, stronger effect = lower value 1 | locus YGR229C, strain SMI1, stronger effect = lower value 0.994 | locus YGR252W, strain gcn5, stronger effect = lower value 0.976 | locus YHR013C, strain ard1, stronger effect = lower value 1 | locus YHR027C, strain rpn1, stronger effect = lower value 1.04 | locus YHR030C, strain SLT2, stronger effect = lower value 1.02 and 0.958 | locus YHR079C, strain IRE1 (second series), stronger effect = lower value 0.984 | locus YHR079C, strain IRE1, stronger effect = lower value 0.957 | locus YHR094C, strain hxt1, stronger effect = lower value 0.989 | locus YHR129C, strain ARP1, stronger effect = lower value 1.02 | locus YHR142W, strain chs7, stronger effect = lower value 1.01 | locus YHR200W, strain rpn10, stronger effect = lower value 0.988 | locus YIL066C, strain RNR3, stronger effect = lower value 1.02 | locus YIL073C, strain SPO22, stronger effect = lower value 0.994 | locus YIL125W, strain kgd1, stronger effect = lower value 0.995 | locus YIR030C, strain dcg1, stronger effect = lower value 0.987 | locus YJL092W, strain hpr5, stronger effect = lower value 0.978 | locus YJL095W, strain BCK1 (second series), stronger effect = lower value 1.03 | locus YJL095W, strain BCK1, stronger effect = lower value 0.999 and 0.951 | locus YJL115W, strain asf1, stronger effect = lower value 1.01 | locus YJL129C, strain trk1, stronger effect = lower value 1.03 | locus YJL134W, strain LCB3, stronger effect = lower value 1.02 | locus YJL154C, strain vps35, stronger effect = lower value 1.01 | locus YJL164C, strain tpk1, stronger effect = lower value 0.988 | locus YJL166W, strain qcr8, stronger effect = lower value 1.01 | locus YJL168C, strain set2, stronger effect = lower value 0.99 | locus YJL187C, strain SWE1 (second series), stronger effect = lower value 1.02 | locus YJL187C, strain SWE1, stronger effect = lower value 0.993 | locus YJR043C, strain POL32, stronger effect = lower value 0.902 | locus YJR066W, strain TOR1, stronger effect = lower value 0.901
